# From PubChem BioAssay AID620 (Sanford-Burnham Center for Chemical Genomics, 2007)
# Hit rate of the full screen: of about 87,000 compounds, about 360 (0.41%) were called active. Cut-off read from the data, not from the text of the source: active = cytotoxicity above about 50%; inactive = the rest. Shown is part of a subset that was picked to be rich in actives.
# Assay: cytotoxicity in HT1080 fibrosarcoma cells, cell-based, fluorescence readout (AID 620);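 note: cells exposed to compound overnight then 4 h with Alamar Blue; 0% = vehicle DMSO and 100% = killing control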
# Settings: HT1080 viability, at 10 µM, active compounds read high
row,SMILES,cytotoxicity
1,CNC(=O)CSc1nnc(-c2ccco2)n1-c1ccccc1OC,25.4% (inactive)
2,O=C1CC(c2ccncc2)c2cc3c(cc2N1)OCCO3 (centres undefined),5.6% (inactive)
3,CCOc1ccc(-c2cnc(SCC(N)=O)nc2N)cc1,3.8% (inactive)
4,CCSc1nnc(NC(=O)c2cccs2)s1,-4.1% (inactive)
5,CCOc1cc(/C=N/n2cnnc2)ccc1O,-5% (inactive)
6,CCOC(=O)N1CCN(C(=O)c2cnsn2)CC1,-5.1% (inactive)
7,CSc1nccc(-c2nn(-c3ccc(C)cc3)ccc2=O)n1,56.4% (active)
8,COc1ccc(NS(=O)(=O)c2cc(C)ccc2NC(=O)c2cc(C)oc2C)cc1,67.9% (active)
9,O=C(COC(=O)c1ccccc1)NCc1ccco1,6.9% (inactive)
10,CC(=O)n1cc(Nc2ccccc2C(=O)O)c2ccccc21,0.2% (inactive)
11,O=S(=O)(c1ccc(Cl)cc1)N1c2ccccc2Oc2nc3ccccc3nc21,3.8% (inactive)
12,COc1ccc(-c2nnc(Nc3nc4c(OC)cccc4s3)o2)c(OC)c1,8.4% (inactive)
13,O=C(O)c1n[nH]c2c1CCCC2,-12.7% (inactive)
14,CN1/C(=C\C(=O)c2ccco2)C(C)(C)c2ccccc21,9% (inactive)
15,COC(=O)[C@@H]1C[C@H]2CC[C@H](O)C[C@H]2N1Cc1ccc(-c2ccccc2)cc1,68.8% (active)
16,O=C1c2ccccc2C(=O)c2c1oc(C(F)(F)F)c2C(=O)c1ccccc1,-1.6% (inactive)
17,COc1ccc(N2CCN(C(=O)c3ccc(CS(=O)(=O)c4ccc(OC)cc4)o3)CC2)cc1,-8.4% (inactive)
18,CNc1cc(C)nc(-n2nc(C)cc2C)n1,2.1% (inactive)
19,Cc1cccc(Nc2nn3c(=O)c4ccccc4nc3s2)c1,6.1% (inactive)
20,COc1ccc2nc(NCCO)[nH]c2c1,3.7% (inactive)
21,O=C(O)C1C2CCC(O2)C1C(=O)Nc1cnn(Cc2ccccc2)c1 (centres undefined),13% (inactive)
22,N#CC(c1ccccc1)c1ccc2c(C(F)(F)F)cc(C(F)(F)F)nc2n1 (centres undefined),-4.8% (inactive)

row,SMILES,cytotoxicity
1,CSc1nnc(-c2ccccc2)o1,-3.8% (inactive)
2,COc1cccc(-n2nnnc2SCC(=O)NC2CCCC2)c1,-4.7% (inactive)
3,Cc1ccc(C(=O)N2CCN(c3cccc(Cl)c3)CC2)cc1C,-5.4% (inactive)
4,CCCCS(=O)(=O)c1sc2nc(C)cc(C)c2c1N,12.9% (inactive)
5,CC(=O)Oc1ccc2cc(-c3nc4ccccc4n3C)c(=O)oc2c1,-4.4% (inactive)
6,Cc1ccccc1NS(=O)(=O)c1ccc(N2CCCC2=O)cc1,56.7% (active)
7,O=S(=O)(Nc1ccc2c(c1)OCO2)c1ccc(Br)s1,9.9% (inactive)
8,Cc1ccc(NC(=O)N(CCCN2CCOCC2)Cc2cc3cc4c(cc3[nH]c2=O)OCO4)cc1,-5.1% (inactive)
9,COc1cc2c(cc1OC)C1C/C(=N\O)C(CC(C)C)CN1CC2 (centres undefined),-13.4% (inactive)
10,CCn1ncc(C2=NOC(C(=O)NCc3ccc(OC)cc3)C2)c1C (centres undefined),2% (inactive)
11,CC(=O)N1c2ccccc2N(Cc2ccc(C)cc2C)C(=O)C1(C)C,52.2% (active)
12,COc1ccc(C2=Nn3c(nnc3-c3ccc(OC)cc3)SC2)cc1,62.4% (active)
13,Nc1nc(SCC(=O)Nc2ccccc2Sc2ccc(Cl)cc2)n[nH]1,74.3% (active)
14,Nc1ccc2nc(-c3ccccn3)[nH]c2c1,18.5% (inactive)
15,CCC1Oc2ccccc2N(CC(=O)NCCCN2CCOCC2)C1=O (centres undefined),-2.1% (inactive)
16,COC(=O)c1c(C)oc2c1cc(NS(=O)(=O)c1cccs1)c1ccccc12,0.6% (inactive)
17,COc1cc(C2CC(=O)c3c([nH]c(C(=O)OCCOC(C)C)c3C)C2)cc(OC)c1OC (centres undefined),-1.3% (inactive)
18,COc1cc(NS(=O)(=O)c2cc(C)ccc2OC)c(OC)cc1Cl,-2.6% (inactive)
19,O=C(NCc1ccccc1)C1CCN(S(=O)(=O)N2CCCCCC2)CC1,-5.9% (inactive)
20,O=C(NCc1ccc(F)cc1)C1CCN(C(=O)NCc2ccccc2)CC1,-1% (inactive)
21,CC1=C(C)CC(C(=O)NCC(=O)c2ccccc2)C(C(=O)O)C1 (centres undefined),-5% (inactive)
22,COc1ccc(CCNc2c(C)c(C)nc3ncnn23)cc1,17.9% (inactive)

row,SMILES,cytotoxicity
1,Cn1nc(-c2ccc(Cl)cc2)nc2c(=O)n(C)c(=O)nc1-2,51% (active)
2,CC1=CC(C)(C)N(S(=O)(=O)c2ccc(C)cc2)c2cc(C)ccc21,63.7% (active)
3,O=C(Cc1ccc(Br)cc1)OCC(=O)c1ccc2c(c1)OCCO2,-6.8% (inactive)
4,Cc1cccc(NS(=O)(=O)c2cccc3cccnc23)n1,9% (inactive)
5,COC(=O)c1ccc(C)c(NS(=O)(=O)c2ccc3c(c2)OCCO3)c1,51.6% (active)
6,COc1ccc(NS(=O)(=O)Cc2ccccc2Cl)cn1,14.8% (inactive)
7,O=C1C(Cl)=C(Nc2ccccc2O)C(=O)N1c1ccccc1,-3.8% (inactive)
8,CCOC(=O)c1ccccc1NS(=O)(=O)c1ccccc1,37% (inactive)
9,COc1ccc(C(=O)C(CN2CCOCC2)c2ccccc2)cc1F (centres undefined),25.3% (inactive)
10,Cc1ccc(C2C(C(=O)O)c3ccccc3C(=O)N2C)o1 (centres undefined),3.3% (inactive)
11,Cc1ccc2nc(SCC(=O)Nc3cc(C(F)(F)F)ccc3N3CCOCC3)[nH]c2c1,62.5% (active)
12,C/C=C/COC(=O)c1[nH]c2c(c1C)C(=O)CC(c1ccco1)C2 (centres undefined),65.5% (active)
13,CCOC(=O)c1[nH]c(C)c(C(=O)Nc2ccccc2F)c1C,44.7% (inactive)
14,COc1ccc(Cl)cc1S(=O)(=O)N1CCN(C(=O)c2cc(OC)c(OC)c(OC)c2)CC1,-2.5% (inactive)
15,Cc1cc(NC(=O)CSc2nnc3c(C)cc4cc(C)c(C)cc4n23)no1,11.9% (inactive)
16,Oc1ccc(-c2csc(-c3ccccc3)n2)cc1O,15.6% (inactive)
17,Cc1c(C(=O)OCC(C)C)[nH]c2c1C(=O)CC(c1ccco1)C2 (centres undefined),63.9% (active)
18,CC12CCC(C(=O)N3CCCCC3)(CC1=O)C2(C)C (centres undefined),-0.3% (inactive)
19,N#Cc1cccc(Cn2nnc(-c3ccccc3)n2)c1,13.7% (inactive)
20,COC(=O)c1ccc(OC(=O)c2ccc(OC)c(OC)c2)c(OC)c1,-8% (inactive)
